{
  "source": "paper PMC6792352",
  "about": "“Limited Chemical Structural Diversity Found to Modulate Thyroid Hormone Receptor in the Tox21 Chemical Library” (Environmental Health Perspectives, 2019)",
  "note": "Counter-ions that a name gives are not always drawn. Whole data set: some 7,300 compounds, median “AC50” near 90,000 nM, cut for the lowest 2% near 20,000 nM. Some of the results follow.",
  "data": [
    {"test_system": "thyroid hormone receptor (endogenous TRα and TRβ)", "parameters": "species or system GH3-TRE-Luc (rat pituitary); GH3-TRE-Luc luciferase reporter transactivation, agonist mode, qHTS; RXR ligands can also activate indirectly", "conditions": "read-out: TR_LUC_GH3_Agonist_AC50, agonist mode, primary qHTS, 24 h", "units": {"AC50": "nM"}, "values": [
      {"smiles": "C[C@]12CC[C@H]3C(=CCc4cc(O)ccc43)[C@@H]1CCC2=O", "note": "[Equilin]", "AC50": 3410},
      {"smiles": "COc1ccc(OC)c(C(O)C(C)N)c1", "note": "(centres unmarked) [Methoxamine hydrochloride]", "AC50": 32000},
      {"smiles": "Cc1cc(NC(=O)C(=O)O)cc(C)c1Oc1ccc(O)c2c1CCC2", "note": "[CP-634384]", "AC50": 1.47},
      {"smiles": "CC1=C(/C=C/C(C)=C\\C=C\\C(C)=C\\C(=O)O)C(C)(C)CCC1", "note": "[9-cis Retinoic acid]", "AC50": 4180},
      {"smiles": "CC1=C(/C=C/C(C)=C/C=C/C(C)=C/C(=O)O)C(C)(C)CCC1", "note": "[all trans-Retinoic acid]", "AC50": 319},
      {"smiles": "CC1=C(/C=C/C(C)=C/C=C/C(C)=C\\C(=O)O)C(C)(C)CCC1", "note": "[13-cis Retinoic acid]", "AC50": 133},
      {"smiles": "NCC(=O)CCC(=O)O", "note": "[Aminolevulinic acid hydrochloride]", "AC50": 28700},
      {"smiles": "CC(C)(C)CC(C)(C)c1ccc(O)c(Cc2ccc(Cl)cc2Cl)c1", "note": "[Clofoctol]", "AC50": 1370},
      {"smiles": "O=C(O)Cc1cc(I)c(Oc2cc(I)c(O)c(I)c2)c(I)c1", "note": "[Tetrac, 3,3ʹ,5,5ʹ-tetraiodothyroacetic acid]", "AC50": 0.927},
      {"smiles": "N[C@@H](Cc1cc(I)c(Oc2cc(I)c(O)c(I)c2)c(I)c1)C(=O)O", "note": "[Levothyroxine]", "AC50": 7.89},
      {"smiles": "C[C@H](CCC(=O)NCC(=O)O)[C@H]1CC[C@H]2[C@@H]3[C@H](O)C[C@@H]4C[C@H](O)CC[C@]4(C)[C@H]3C[C@H](O)[C@]12C", "note": "[glycocholic acid]", "AC50": 51800}
    ]}
  ]
}
